Results published in PubChem BioAssay (NCATS).
Inconclusive results are not listed. Activity calls are given as the source filed them. The call rests on the fitted dose curve; in most records, active means well fitted curve in the direction sought with a large enough effect; inconclusive means small, poorly fitted or top-dose-only effect, or another doubt; inactive means no such curve, though single readings can be large; an effect the other way counts as inactive or inconclusive.

Key:
[1] = S16 Schwann cell viability assay (CellTiter-Glo assay) (AID 624031);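 further: cellular ATP luminescence as a viability measure; nearly all actives have a fitted effect of over 70% in size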
Outline: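 Native S16 rat Schwann cells in DMEM/10% FBS without phenol red were incubated overnight, then exposed to compounds for 24 h at 37 °C/5% CO2. Viability was read as ATP luminescence (CellTiter-Glo), normalized to no-cell wells and DMSO (0%).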

ATS189 = experiment: qHTS profiling for inhibitors of Plasmodium falciparum proliferation (AID 504749); further: nearly all actives have a fitted effect of over 60% in size; further: potency means the concentration at half of the fitted maximal effect; conditions: P. falciparum in erythrocytes, SYBR Green DNA, 72 h; series mostly up to 12.8 µM
Outline: (§1)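 P. falciparum-infected erythrocytes (0.3% parasitemia, 2.5% hematocrit final) were exposed to compounds for 72 h at 37 C in 5% CO2, then lysed with SYBR Green buffer overnight at room temperature; parasite DNA fluorescence was normalized to artemisinin and DMSO controls.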

CP185 = experiment: as above; conditions: P. falciparum in erythrocytes, SYBR Green DNA, 72 h; series mostly up to 12.8 µM
Outline: as §1

CP191 = experiment: as above; conditions: P. falciparum in erythrocytes, SYBR Green DNA, 72 h; series mostly up to 12.8 µM
Outline: as §1

CP201 = experiment: as above; conditions: P. falciparum in erythrocytes, SYBR Green DNA, 72 h; series mostly up to 12.8 µM
Outline: as §1

CP247 = experiment: as above; conditions: P. falciparum in erythrocytes, SYBR Green DNA, 72 h; series mostly up to 12.8 µM
Outline: as §1

CP250 = experiment: as above; conditions: P. falciparum in erythrocytes, SYBR Green DNA, 72 h; series mostly up to 12.8 µM
Outline: as §1

CP256 = experiment: as above; conditions: P. falciparum in erythrocytes, SYBR Green DNA, 72 h; series mostly up to 12.8 µM
Outline: as §1

CP262 = experiment: as above; conditions: P. falciparum in erythrocytes, SYBR Green DNA, 72 h; series mostly up to 12.8 µM
Outline: as §1

CP325 = experiment: as above; conditions: P. falciparum in erythrocytes, SYBR Green DNA, 72 h; series mostly up to 12.8 µM
Outline: as §1

CP329 = experiment: as above; conditions: P. falciparum in erythrocytes, SYBR Green DNA, 72 h; series mostly up to 12.8 µM
Outline: as §1

Dd2 = experiment: as above; conditions: P. falciparum in erythrocytes, SYBR Green DNA, 72 h; series mostly up to 12.8 µM
Outline: as §1

HB3 = experiment: as above; conditions: P. falciparum in erythrocytes, SYBR Green DNA, 72 h; series mostly up to 12.8 µM
Outline: as §1

JCK = experiment: as above; conditions: P. falciparum in erythrocytes, SYBR Green DNA, 72 h; series mostly up to 12.8 µM
Outline: as §1

N140 = experiment: as above; conditions: P. falciparum in erythrocytes, SYBR Green DNA, 72 h; series mostly up to 12.8 µM
Outline: as §1

PC15 = experiment: as above; conditions: P. falciparum in erythrocytes, SYBR Green DNA, 72 h; series mostly up to 12.8 µM
Outline: as §1

PC49 = experiment: as above; conditions: P. falciparum in erythrocytes, SYBR Green DNA, 72 h; series mostly up to 12.8 µM
Outline: as §1

SC27B = experiment: as above; conditions: P. falciparum in erythrocytes, SYBR Green DNA, 72 h; series mostly up to 12.8 µM
Outline: as §1

TAB113 = experiment: as above; conditions: P. falciparum in erythrocytes, SYBR Green DNA, 72 h; series mostly up to 12.8 µM
Outline: as §1

Measured: Potency

CC1(C)O[C@@H]2C[C@H]3[C@H]4C[C@H](F)C5=CC(=O)C=C[C@@]5(C)[C@@H]4[C@H](O)C[C@]3(C)[C@]2(C(=O)CO)O1
inactive: all assays above

CCN(CC)CCC[C@H](C)Nc1ccnc2cc(Cl)ccc12
active: CP185 4.47 µM | CP191 8.91 µM | CP201 12 µM | CP250 3.98 µM | CP256 8.91 µM | CP262 2.39 µM | CP325 7.57 µM | CP329 15.1 µM | Dd2 10 µM | HB3 0.316 µM | JCK 10 µM | N140 11.2 µM | PC15 2.51 µM
inactive: [1]

CC(=O)O[C@@H](C)C[N+](C)(C)C
inactive: all assays above

CC(=O)Nc1c(I)c(C(=O)N[C@H]2[C@@H](O)[C@H](O)[C@H](CO)O[C@@H]2O)c(I)c(N(C)C(C)=O)c1I
inactive: all assays above

CN(N=O)C(=O)N[C@H]1[C@@H](O)[C@H](O)[C@H](CO)O[C@@H]1O
inactive: all assays above

O=c1[nH]c(=O)n([C@@H]2C[C@H](O)[C@H](CO)O2)cc1I
inactive: all assays above

CC(C)(O/N=C(\C(=O)N[C@@H]1C(=O)N2C(C(=O)[O-])=C(C[n+]3ccccc3)CS[C@@H]12)c1csc(N)n1)C(=O)O
inactive: all assays above

C[C@@H](CN(C)C)CN1c2ccccc2CCc2ccccc21
not listed: [1] | CP191 | Dd2 | N140
inactive: all other assays above

C[C@H](NCCc1ccc(O)cc1)[C@@H](O)c1ccc(O)cc1
inactive: all assays above

COCCc1ccc(OC[C@H](O)CNC(C)C)cc1
inactive: all assays above

C[n+]1ccccc1/C=N\O
inactive: all assays above

COc1c(O)cc2c(c1O)[C@@H]1O[C@@H](CO)[C@@H](O)[C@@H](O)[C@@H]1OC2=O
inactive: all assays above

CN[C@@H](CC(C)C)C(=O)N[C@@H]1C(=O)N[C@H](CC(N)=O)C(=O)N[C@@H]2C(=O)N[C@H]3C(=O)N[C@H](C(=O)N[C@H](C(=O)O)c4cc(O)cc(O)c4-c4cc3ccc4O)[C@H](O)c3ccc(c(Cl)c3)Oc3cc2cc(c3O[C@H]2O[C@@H](CO)[C@@H](O)[C@@H](O)[C@@H]2O[C@@H]2C[C@](C)(N)[C@H](O)[C@H](C)O2)Oc2ccc(cc2Cl)[C@@H]1O
inactive: all assays above

C[C@@H](C(=O)O)c1ccc(C(=O)c2cccs2)cc1
not listed: [1]
inactive: all other assays above

CC(C)NC[C@H](O)c1cc(O)cc(O)c1
inactive: all assays above

NC(=O)OC[C@H](O)COc1ccc(Cl)cc1
inactive: all assays above

CN(C)[C@@H]1C(=O)C(C(N)=O)=C(O)[C@]2(O)C(=O)C3=C(O)c4c(O)ccc(Cl)c4[C@H](O)[C@H]3C[C@@H]12
active: Dd2 3.16 µM
not listed: HB3
inactive: all other assays above

CN[C@@H]1[C@H](O[C@@H]2O[C@H](CO)[C@@H](N)[C@H](O)[C@@H]2O)O[C@H]2C[C@@H](N)[C@@H](O[C@H]3[C@@H](O)[C@H](O)[C@H](N)C[C@@H]3N)O[C@H]2[C@H]1O
inactive: all assays above

O=C(O)/C=C\c1ccc(Cn2ccnc2)cc1
inactive: all assays above

C/C=C\C(=O)N(CC)c1ccccc1C
inactive: all assays above

O=c1[nH]cnc2c1ncn2C1OC(CO)C(O)C1O (stereo unspecified)
not listed: N140
inactive: all other assays above

CO/N=C(/C(=O)NC1C(=O)N2C(C(=O)O)=C(CSc3nc(=O)c(O)nn3C)CSC12)c1csc(N)n1 (stereo unspecified)
inactive: all assays above
